# Experimental data from PMC11006913.
# Changes are numbered by the printed parent chain.
# Key:
# Experiment in all cases: PBM; 200 nM protein, PBS
# Settings in all cases: dsDNA, one strand shown
# [1] = target: CRX (Homo sapiens, UniProt O43186 26-111)
# [2] = target: T1, NKX2-4 (Homo sapiens, UniProt Q9H2Z4 175-261, P217L)
# T1 sequence: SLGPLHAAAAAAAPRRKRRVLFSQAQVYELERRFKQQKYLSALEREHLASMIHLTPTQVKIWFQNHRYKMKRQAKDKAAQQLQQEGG
# [3] = target: HOXC10 (Homo sapiens, UniProt Q9NYD6 254-340)
# [4] = target: T2, NKX2-4 (Homo sapiens, UniProt Q9H2Z4 175-261)
# T2 sequence: T1 sequence with L43P
# [5] = target: HOXA2 (Homo sapiens, UniProt O43364 129-215, R185T)
# [6] = target: CRX (Homo sapiens, UniProt O43186 26-111, E42D)
# [7] = target: PITX2 (Homo sapiens, UniProt Q99697 72-157)
# [8] = target: HOXA2 (Homo sapiens, UniProt O43364 129-215, R185K)
# [9] = target: HOXC10 (Homo sapiens, UniProt Q9NYD6 254-340, K271E)
# [10] = target: T3, NKX2-4 (Homo sapiens, UniProt Q9H2Z4 175-261, R246Q)
# T3 sequence: T1 sequence with L43P, R72Q
# [11] = target: HOXA2 (Homo sapiens, UniProt O43364 129-215, Y150S)
# [12] = target: NKX3-2 (Homo sapiens, UniProt P78367 192-278, P234S)
# [13] = target: CRX (Homo sapiens, UniProt O43186 26-111, R41L)
# [14] = target: HOXA2 (Homo sapiens, UniProt O43364 129-215)
# [15] = target: NKX3-2 (Homo sapiens, UniProt P78367 192-278)
# [16] = target: T4, VENTX (Homo sapiens, UniProt O95231 78-163, R121Q)
# T4 sequence: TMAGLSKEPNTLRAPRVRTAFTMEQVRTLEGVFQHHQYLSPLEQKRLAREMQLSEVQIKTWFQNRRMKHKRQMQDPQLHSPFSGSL
# [17] = target: T5, VENTX (Homo sapiens, UniProt O95231 78-163, Y115F)
# T5 sequence: T4 sequence with Y38F, Q44R
# [18] = target: VAX1 (Homo sapiens, UniProt Q5SQQ9 86-172)
# [19] = target: VAX1 (Homo sapiens, UniProt Q5SQQ9 86-172, T142I)
# [20] = target: VAX1 (Homo sapiens, UniProt Q5SQQ9 86-172, K157R)
# [21] = target: T6, VENTX (Homo sapiens, UniProt O95231 78-163)
# T6 sequence: T4 sequence with Q44R
# [22] = target: T7, SIX6 (Homo sapiens, UniProt O95475 114-200, L167I)
# T7 sequence: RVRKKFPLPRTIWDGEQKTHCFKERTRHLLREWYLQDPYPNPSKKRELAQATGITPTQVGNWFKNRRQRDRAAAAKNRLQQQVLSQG
# [23] = target: T8, SIX6 (Homo sapiens, UniProt O95475 114-200, L143V)
# T8 sequence: T7 sequence with L30V, I54L
# [24] = target: ALX4 (Homo sapiens, UniProt Q9H161 200-286)
# [25] = target: T9, PAX4 (Homo sapiens, UniProt O43316 9-242, R200K)
# T9 sequence: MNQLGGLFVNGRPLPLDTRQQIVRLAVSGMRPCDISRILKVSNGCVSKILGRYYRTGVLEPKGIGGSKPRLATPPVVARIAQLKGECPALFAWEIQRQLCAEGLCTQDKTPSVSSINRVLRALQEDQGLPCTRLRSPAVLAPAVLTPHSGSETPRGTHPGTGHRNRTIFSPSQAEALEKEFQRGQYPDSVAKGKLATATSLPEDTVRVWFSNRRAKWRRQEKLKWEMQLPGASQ
# [26] = target: T10, SIX6 (Homo sapiens, UniProt O95475 114-200, H141N)
# T10 sequence: T7 sequence with H28N, I54L
# [27] = target: T11, SIX6 (Homo sapiens, UniProt O95475 114-200, T165P)
# T11 sequence: T7 sequence with T52P, I54L
# [28] = target: T12, PAX4 (Homo sapiens, UniProt O43316 9-242)
# T12 sequence: T9 sequence with K192R
# [29] = target: T13, SIX6 (Homo sapiens, UniProt O95475 114-200, L167M)
# T13 sequence: T7 sequence with I54M
# [30] = target: T14, SIX6 (Homo sapiens, UniProt O95475 114-200, L143M)
# T14 sequence: T7 sequence with L30M, I54L
# [31] = target: T15, SIX6 (Homo sapiens, UniProt O95475 114-200, L143I)
# T15 sequence: T7 sequence with L30I, I54L
# [32] = target: ALX4 (Homo sapiens, UniProt Q9H161 200-286, Q225E)
# [33] = target: T16, SIX6 (Homo sapiens, UniProt O95475 114-200, T165G)
# T16 sequence: T7 sequence with T52G, I54L
# [34] = target: T17, SIX6 (Homo sapiens, UniProt O95475 114-200, T139Q)
# T17 sequence: T7 sequence with T26Q, I54L
# [35] = target: ALX3 (Homo sapiens, UniProt O95076 139-225, N203Q)
# [36] = target: T18, SIX6 (Homo sapiens, UniProt O95475 114-200, T165A)
# T18 sequence: T7 sequence with T52A, I54L
# [37] = target: T19, PAX4 (Homo sapiens, UniProt O43316 9-242, R200Q)
# T19 sequence: T9 sequence with K192Q
# [38] = target: T20, PAX4 (Homo sapiens, UniProt O43316 9-242, F177V)
# T20 sequence: T9 sequence with F169V, K192R
# [39] = target: T21, SIX6 (Homo sapiens, UniProt O95475 114-200, L167V)
# T21 sequence: T7 sequence with I54V
# [40] = target: ALX3 (Homo sapiens, UniProt O95076 139-225)
# [41] = target: T22, PAX4 (Homo sapiens, UniProt O43316 9-242, F177Y)
# T22 sequence: T9 sequence with F169Y, K192R
# [42] = target: T23, SIX6 (Homo sapiens, UniProt O95475 114-200)
# T23 sequence: T7 sequence with I54L
# [43] = target: ALX3 (Homo sapiens, UniProt O95076 139-225, L168Q)
# [44] = target: T24, SIX6 (Homo sapiens, UniProt O95475 114-200, T165I)
# T24 sequence: T7 sequence with T52I, I54L
# [45] = target: ALX3 (Homo sapiens, UniProt O95076 139-225, L168V)
# [46] = target: T25, PAX4 (Homo sapiens, UniProt O43316 9-242, R227W)
# T25 sequence: T9 sequence with K192R, R219W
# [47] = target: ALX3 (Homo sapiens, UniProt O95076 139-225, N203S)
# Chain of ALX3 (Homo sapiens, UniProt O95076 139-225, N203S) (O95076 139-225 N203S): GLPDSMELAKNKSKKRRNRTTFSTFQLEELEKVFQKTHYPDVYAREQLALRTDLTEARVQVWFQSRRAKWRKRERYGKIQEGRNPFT
# Chain of CRX (Homo sapiens, UniProt O43186 26-111, R41L) (O43186 26-111 R41L): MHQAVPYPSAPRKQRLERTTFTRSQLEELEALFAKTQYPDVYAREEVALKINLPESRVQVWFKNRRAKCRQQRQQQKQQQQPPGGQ
# Chain of CRX (Homo sapiens, UniProt O43186 26-111) (O43186 26-111): as the sequence (O43186 26-111 R41L) above, with L16R counted along it
# Chain of CRX (Homo sapiens, UniProt O43186 26-111, E42D) (O43186 26-111 E42D): as the sequence (O43186 26-111 R41L) above, with L16R, E17D counted along it
# Chain of HOXA2 (Homo sapiens, UniProt O43364 129-215, Y150S) (O43364 129-215 Y150S): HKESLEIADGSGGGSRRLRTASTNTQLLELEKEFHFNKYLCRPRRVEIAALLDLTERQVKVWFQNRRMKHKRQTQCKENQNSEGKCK
# Chain of HOXA2 (Homo sapiens, UniProt O43364 129-215) (O43364 129-215): as the sequence (O43364 129-215 Y150S) above, with S22Y counted along it
# Chain of HOXA2 (Homo sapiens, UniProt O43364 129-215, R185T) (O43364 129-215 R185T): as the sequence (O43364 129-215 Y150S) above, with S22Y, R57T counted along it
# Chain of HOXA2 (Homo sapiens, UniProt O43364 129-215, R185K) (O43364 129-215 R185K): as the sequence (O43364 129-215 Y150S) above, with S22Y, R57K counted along it
# Chain of ALX3 (Homo sapiens, UniProt O95076 139-225, L168Q) (O95076 139-225 L168Q): as the sequence (O95076 139-225 N203S) above, with L30Q, S65N counted along it
# Chain of HOXC10 (Homo sapiens, UniProt Q9NYD6 254-340, K271E) (Q9NYD6 254-340 K271E): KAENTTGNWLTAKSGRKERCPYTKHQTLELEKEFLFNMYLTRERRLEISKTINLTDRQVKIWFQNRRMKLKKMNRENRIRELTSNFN
# Chain of ALX3 (Homo sapiens, UniProt O95076 139-225, N203Q) (O95076 139-225 N203Q): as the sequence (O95076 139-225 N203S) above, with S65Q counted along it
# Chain of NKX3-2 (Homo sapiens, UniProt P78367 192-278) (P78367 192-278): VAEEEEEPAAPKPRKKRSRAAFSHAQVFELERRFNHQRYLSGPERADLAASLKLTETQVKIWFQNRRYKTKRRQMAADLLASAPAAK
# Chain of ALX3 (Homo sapiens, UniProt O95076 139-225) (O95076 139-225): as the sequence (O95076 139-225 N203S) above, with S65N counted along it
# Chain of VAX1 (Homo sapiens, UniProt Q5SQQ9 86-172, K157R) (Q5SQQ9 86-172 K157R): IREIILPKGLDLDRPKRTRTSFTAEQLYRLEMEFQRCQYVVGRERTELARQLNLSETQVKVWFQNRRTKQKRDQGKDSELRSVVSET
# Chain of ALX4 (Homo sapiens, UniProt Q9H161 200-286) (Q9H161 200-286): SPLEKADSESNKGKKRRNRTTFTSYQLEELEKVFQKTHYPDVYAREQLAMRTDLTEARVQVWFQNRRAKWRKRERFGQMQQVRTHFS
# Chain of ALX4 (Homo sapiens, UniProt Q9H161 200-286, Q225E) (Q9H161 200-286 Q225E): as the sequence (Q9H161 200-286) above, with Q26E counted along it
# Chain of NKX3-2 (Homo sapiens, UniProt P78367 192-278, P234S) (P78367 192-278 P234S): as the sequence (P78367 192-278) above, with P43S counted along it
# Chain of VAX1 (Homo sapiens, UniProt Q5SQQ9 86-172) (Q5SQQ9 86-172): as the sequence (Q5SQQ9 86-172 K157R) above, with R72K counted along it
# Chain of VAX1 (Homo sapiens, UniProt Q5SQQ9 86-172, T142I) (Q5SQQ9 86-172 T142I): as the sequence (Q5SQQ9 86-172 K157R) above, with T57I, R72K counted along it
# Chain of HOXC10 (Homo sapiens, UniProt Q9NYD6 254-340) (Q9NYD6 254-340): as the sequence (Q9NYD6 254-340 K271E) above, with E18K counted along it
# Chain of ALX3 (Homo sapiens, UniProt O95076 139-225, L168V) (O95076 139-225 L168V): as the sequence (O95076 139-225 N203S) above, with L30V, S65N counted along it
sequence,measurement,setting,value
GCCCGGGC,binding signal,[1],"8.05 upbm affinity estimate (log intensity, higher = more binding, comparable within an allelic series)"
same,binding signal,[2],"8.34 upbm affinity estimate (log intensity, higher = more binding, comparable within an allelic series)"
same,binding signal,[3],"9.84 upbm affinity estimate (log intensity, higher = more binding, comparable within an allelic series)"
same,binding signal,[4],"8.35 upbm affinity estimate (log intensity, higher = more binding, comparable within an allelic series)"
same,binding signal,[5],"6.98 upbm affinity estimate (log intensity, higher = more binding, comparable within an allelic series)"
same,binding signal,[6],"8.04 upbm affinity estimate (log intensity, higher = more binding, comparable within an allelic series)"
same,binding signal,[7],"8.05 upbm affinity estimate (log intensity, higher = more binding, comparable within an allelic series)"
same,binding signal,[8],"9.77 upbm affinity estimate (log intensity, higher = more binding, comparable within an allelic series)"
same,binding signal,[9],"10.1 upbm affinity estimate (log intensity, higher = more binding, comparable within an allelic series)"
same,binding signal,[10],"8.33 upbm affinity estimate (log intensity, higher = more binding, comparable within an allelic series)"
same,binding signal,[11],"10.4 upbm affinity estimate (log intensity, higher = more binding, comparable within an allelic series)"
same,binding signal,[12],"9.95 upbm affinity estimate (log intensity, higher = more binding, comparable within an allelic series)"
same,binding signal,[13],"8.04 upbm affinity estimate (log intensity, higher = more binding, comparable within an allelic series)"
same,binding signal,[14],"7.45 upbm affinity estimate (log intensity, higher = more binding, comparable within an allelic series)"
same,binding signal,[15],"9.83 upbm affinity estimate (log intensity, higher = more binding, comparable within an allelic series)"
ACAGATTA,binding signal,[1],"12.8 upbm affinity estimate (log intensity, higher = more binding, comparable within an allelic series)"
same,binding signal,[16],"10.5 upbm affinity estimate (log intensity, higher = more binding, comparable within an allelic series)"
same,binding signal,[17],"10.5 upbm affinity estimate (log intensity, higher = more binding, comparable within an allelic series)"
same,binding signal,[6],"12.7 upbm affinity estimate (log intensity, higher = more binding, comparable within an allelic series)"
same,binding signal,[18],"10 upbm affinity estimate (log intensity, higher = more binding, comparable within an allelic series)"
same,binding signal,[19],"9.28 upbm affinity estimate (log intensity, higher = more binding, comparable within an allelic series)"
same,binding signal,[13],"12.6 upbm affinity estimate (log intensity, higher = more binding, comparable within an allelic series)"
same,binding signal,[20],"9.72 upbm affinity estimate (log intensity, higher = more binding, comparable within an allelic series)"
GATTAATA,binding signal,[1],"12.7 upbm affinity estimate (log intensity, higher = more binding, comparable within an allelic series)"
same,binding signal,[16],"11.2 upbm affinity estimate (log intensity, higher = more binding, comparable within an allelic series)"
same,binding signal,[21],"11.8 upbm affinity estimate (log intensity, higher = more binding, comparable within an allelic series)"
same,binding signal,[17],"11 upbm affinity estimate (log intensity, higher = more binding, comparable within an allelic series)"
same,binding signal,[6],"12.7 upbm affinity estimate (log intensity, higher = more binding, comparable within an allelic series)"
GCAGCTGC,binding signal,[1],"8.45 upbm affinity estimate (log intensity, higher = more binding, comparable within an allelic series)"
same,binding signal,[22],"9.09 upbm affinity estimate (log intensity, higher = more binding, comparable within an allelic series)"
same,binding signal,[23],"9.05 upbm affinity estimate (log intensity, higher = more binding, comparable within an allelic series)"
same,binding signal,[24],"7.95 upbm affinity estimate (log intensity, higher = more binding, comparable within an allelic series)"
same,binding signal,[25],"8.99 upbm affinity estimate (log intensity, higher = more binding, comparable within an allelic series)"
same,binding signal,[26],"9.04 upbm affinity estimate (log intensity, higher = more binding, comparable within an allelic series)"
same,binding signal,[27],"9.02 upbm affinity estimate (log intensity, higher = more binding, comparable within an allelic series)"
same,binding signal,[28],"9.1 upbm affinity estimate (log intensity, higher = more binding, comparable within an allelic series)"
same,binding signal,[29],"9.06 upbm affinity estimate (log intensity, higher = more binding, comparable within an allelic series)"
same,binding signal,[30],"9.14 upbm affinity estimate (log intensity, higher = more binding, comparable within an allelic series)"
same,binding signal,[31],"9.05 upbm affinity estimate (log intensity, higher = more binding, comparable within an allelic series)"
same,binding signal,[32],"8.23 upbm affinity estimate (log intensity, higher = more binding, comparable within an allelic series)"
same,binding signal,[33],"9.04 upbm affinity estimate (log intensity, higher = more binding, comparable within an allelic series)"
same,binding signal,[5],"7.31 upbm affinity estimate (log intensity, higher = more binding, comparable within an allelic series)"
same,binding signal,[34],"9.1 upbm affinity estimate (log intensity, higher = more binding, comparable within an allelic series)"
same,binding signal,[6],"8.55 upbm affinity estimate (log intensity, higher = more binding, comparable within an allelic series)"
same,binding signal,[35],"7.82 upbm affinity estimate (log intensity, higher = more binding, comparable within an allelic series)"
same,binding signal,[36],"9.05 upbm affinity estimate (log intensity, higher = more binding, comparable within an allelic series)"
same,binding signal,[37],"9.09 upbm affinity estimate (log intensity, higher = more binding, comparable within an allelic series)"
same,binding signal,[8],"10.3 upbm affinity estimate (log intensity, higher = more binding, comparable within an allelic series)"
same,binding signal,[38],"9.27 upbm affinity estimate (log intensity, higher = more binding, comparable within an allelic series)"
same,binding signal,[39],"9.06 upbm affinity estimate (log intensity, higher = more binding, comparable within an allelic series)"
same,binding signal,[40],"7.63 upbm affinity estimate (log intensity, higher = more binding, comparable within an allelic series)"
same,binding signal,[41],"9.13 upbm affinity estimate (log intensity, higher = more binding, comparable within an allelic series)"
same,binding signal,[42],"9.1 upbm affinity estimate (log intensity, higher = more binding, comparable within an allelic series)"
same,binding signal,[43],"7.75 upbm affinity estimate (log intensity, higher = more binding, comparable within an allelic series)"
same,binding signal,[44],"9.05 upbm affinity estimate (log intensity, higher = more binding, comparable within an allelic series)"
same,binding signal,[45],"7.78 upbm affinity estimate (log intensity, higher = more binding, comparable within an allelic series)"
same,binding signal,[46],"9.34 upbm affinity estimate (log intensity, higher = more binding, comparable within an allelic series)"
same,binding signal,[11],"10.3 upbm affinity estimate (log intensity, higher = more binding, comparable within an allelic series)"
same,binding signal,[13],"8.5 upbm affinity estimate (log intensity, higher = more binding, comparable within an allelic series)"
same,binding signal,[47],"7.82 upbm affinity estimate (log intensity, higher = more binding, comparable within an allelic series)"
same,binding signal,[14],"7.36 upbm affinity estimate (log intensity, higher = more binding, comparable within an allelic series)"
